High-throughput results deposited in PubChem BioAssay by several laboratories.
The list is not random: actives were taken first. Their share in the collection is about 4%.
CSC inhib – cancer stem cell viability inhibitors, primary screen, luminescence; cancer stem cell-like cells viability; inhibition, % at 7.5 µM; hit rate 1.1% among 300,000; in the data active means inhibition above about 75%; inconclusive means no clear call, values can overlap the other calls; tested in HMLE shEcad cells
Mdm2-MdmX inh – inhibitors of human Mdm2-MdmX association, primary screen, cell-based, luminescence, split luciferase, SaOS-2, uHTS. Protein Mdm4 (Homo sapiens) + E3 ubiquitin-protein ligase Mdm2 (Homo sapiens), …. hit rate 3% among 330,000. SaOS-2 split-luciferase Mdm2/MdmX complementation. inhibition, % at 8 µM;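 active means inhibition of at least 50% at 8 µM in the primary screen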
Gli-Sufu antag – Gli-Sufu pathway antagonists, primary screen, luciferase luminescence, Sufu-KO-LIGHT cells, uHTS | Sufu-KO-LIGHT fibroblasts, Gli luciferase reporter luminescence | inhibition, % at 5 µM | hit rate 0.74% among 340,000;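 active means inhibition above about 55%, limit read from the data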;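 further: 0% = DMSO-treated cells and 100% = wells with medium but no cells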
Shn3 inh set2 – reduction of Shn3 3'UTR firefly luciferase signal, primary screen, Schnurri-3 inhibitor project, cell-based, Clone20 osteoblasts, set 2; hit rate 0.52% among 360,000; Clone20 osteoblast Shn3 3'UTR firefly luciferase, 24 h; inhibition, % at 12.5 µM;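 active means mean inhibition of at least 75% with every replicate also reaching 75%; inconclusive means mean inhibition at least 75% but some replicate below; inactive means mean inhibition below 75%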;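 further: 0% = median of neutral control wells and 100% = pilot-screen positive control compound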
PAX8 inh HTS – inhibitors of PAX8-driven TPO luciferase reporter, primary screen, RMG-I cells, single concentration; SteadyGlo, 24 h; AID 652154, 2013; hit rate 1.2% among 360,000; inhibition, % at 12.6 µM;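 active means mean replicate inhibition at least 60% with every replicate also reaching 60%; inconclusive means only one of the two criteria is met; inactive means mean below 60% and not all replicates reaching 60%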;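 further: luciferase light reporting Pax8 driven TPO promoter activity; plate controls were median of neutral control wells for no effect and mitoxantrone controls for full effect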
Beta apoptosis – inhibitors of cytokine-induced beta cell apoptosis, primary screen, luminescence. INS-1E cytokine-induced death, ATP luminescence, 48 h; percent of positive-control rescue, neutral wells zero. protection from apoptosis, % (concentration not given with the values). AID 435005, 2010. hit rate 0.8% among 300,000;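 active means Every replicate reaches about 75%, or at least half do and their mean reaches it too, limit read from the data; inconclusive means At least half of replicates reach the limit but their mean does not; inactive means Under half of replicates reach the limit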;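 further: 0% = cytokine-treated negative control wells and 100% = positive control rescue; higher means more ATP so stronger rescue from cytokine killing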
Mdm2-MdmX conf – Mdm2-MdmX complex disruptors, retested hits, confirmation, luminescence, single concentration. Mdm2-MdmX binding, luminescent assay. inhibition, % at 8 µM. AID 489028, 2010. shares compounds with Mdm2-MdmX inh. hit rate 55% among 10,000; in the data active means inhibition above about 40%
FLuc counter – full-length luciferase signal inhibition, confirmation, counter-screen for Mdm2/MdmX interaction inhibitor project, cell-based, single concentration, SaOS-2; hit rate 77% among 6,200; shares compounds with Mdm2-MdmX inh; inhibition, % at 8 µM; SaOS-2 full-length luciferase counterscreen, luminescence;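 active means mean inhibition at 8 µM reaching about 37%, which flags the compound as non-specific, limit read from the data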;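 further: p53-null SaOS-2 cells with luciferase driven by a doxycycline-inducible promoter; compound on cells about two nights before reading with doxycycline added after day one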
Numbers without * were called inactive; ? = inconclusive; nt = no result given.

SMILES	CSC inhib	Mdm2-MdmX inh	Gli-Sufu antag	Shn3 inh set2	PAX8 inh HTS	Beta apoptosis	Mdm2-MdmX conf	FLuc counter
Oc1ccc(Cl)cc1Cc1cc(Cl)ccc1O	114*	87*	4	25	-1	24	60*	48*
CC1(C)Cc2c(c(N3CCOCC3)nc3sc4c(NN)ncnc4c23)CS1	87*	61*	2	75	51	81*	12	nt
COc1ccc(S(=O)(=O)Nc2ccc3c(c2)[C@H]2C[C@H](CC(=O)N(C)C)O[C@H](CO)[C@H]2O3)cc1	nt	nt	nt	nt	-14	nt	nt	nt
S=C(NCc1ccccc1)C(=S)NCc1ccccc1	nt	nt	-3	19	nt	nt	nt	nt
O=C(CSc1ncnc2ccccc12)Nc1ccc2c(c1)OCCO2	-1	-40	30	-8	-8	-3	nt	nt
CCOc1ccc(/C(C)=N/N2C(=O)C(CC(=O)Nc3ccc(OC)cc3[N+](=O)[O-])SC2=Nc2cccc(C)c2C)cc1 (stereo unspecified)	-10	31	-22	30	-3	10	nt	nt
Cc1[nH]c2ccc(-c3nnc(SCC(=O)c4ccccc4F)o3)cc2c1C	15	37	-11	-10	nt	-4	nt	nt
CC=Cc1ccc2n(c1=O)C[C@H]1[C@H](CO)[C@@H](C(=O)NCC3CC3)[C@@H]2N1Cc1ccccc1F (mixture of isomers)	nt	nt	nt	nt	15	nt	nt	nt
CCc1cc2c(C)ccc(C)c2nc1SCC(=O)Nc1c(C)[nH]c(=O)[nH]c1=O	-2	-12	-7	-12	22	-3	nt	nt
O=c1[nH]c(=O)n(Cc2ccco2)c2c1C(C(F)(F)F)(C(F)(F)F)N=C(CCc1ccccc1)N2	-8	51*	8	28	nt	15	39	65*
CCCNC(=O)N1C[C@@H](C)[C@@H](OC)CN(C)C(=O)c2ccc(NC(C)=O)cc2OC[C@H]1C	nt	nt	nt	nt	2	nt	nt	nt
O=C(Nc1nc2ccccc2s1)c1cc(-c2ccccc2)nn1-c1ccccc1	44	86*	4	37	34	111*	47*	110*
CCc1cc(C(=O)Nc2nc(-c3ccccn3)cs2)sc1C	20	52*	nt	63	16	60	56*	51*
COCCn1c(C)cc(C(=O)COC(=O)c2cccc(O)c2)c1C	-9	74*	43	53	39	2	85*	71*
COc1ccc(-c2oc(=O)c3cc(OC)c(OC)cc3c2/C=C/c2ccc(F)cc2)cc1	-25	29	14	6	6	2	nt	nt
O=C1NC[C@@H](Cc2ccc(O)cc2)N(CCCCC2CCCCC2)C1=O	nt	nt	nt	nt	-13	nt	nt	nt
CC(C)(C)OC(=O)N1Cc2ccccc2C[C@H]1C(=O)NCC(=O)Nc1ccc2c(c1)OCCO2	-8	64*	34	31	-6	4	66*	67*
CN1CCN(C(=O)C[C@H]2CC[C@@H]3[C@H](COC[C@@H](O)CN3Cc3ccc(Oc4ccccc4)cc3)O2)CC1	nt	nt	nt	nt	8	nt	nt	nt
Cc1ccc(S(=O)(=O)N(C)C[C@@H]2Oc3c(NS(C)(=O)=O)cccc3C(=O)N([C@H](C)CO)C[C@H]2C)cc1	nt	nt	nt	nt	-3	nt	nt	nt
O=C(CC1CC1)N1CC2(C1)[C@@H](c1ccccc1)[C@H](CO)N2CC1CCOCC1	nt	nt	nt	nt	2	nt	nt	nt
COc1cccc(NC(=O)CSc2nc3ccccc3nc2N2CCCC2)c1	3	64*	-15	7	7	-2	3	nt
COc1ccc(-c2cc3c(=O)n(CC(=O)NCc4ccc(Cl)cc4)ncn3n2)cc1	3	64*	-40	-7	-4	14	6	nt
O=C(COc1ccc(F)cc1)Nc1nc(-c2ccccn2)cs1	17	64*	-4	4	33	2	70*	62*
C=CCn1c(SCC(=O)Nc2cc(C)on2)nc2sc3c(c2c1=O)CCCC3	nt	61*	7	5	nt	13	33	nt
COC(=O)c1cc(=O)n(Cc2cccs2)c(=Nc2ccc(F)cc2)s1	121*	50*	3	5	16	4	12	nt
SMILES	CSC inhib	Mdm2-MdmX inh	Gli-Sufu antag	Shn3 inh set2	PAX8 inh HTS	Beta apoptosis	Mdm2-MdmX conf	FLuc counter
CCN(CC)CCNc1cc(C)nc2c1C(=O)C(=O)C=C2N1CCCCC1	54	65*	-6	82	73*	-7	67*	29
O=C(/C=C/c1ccccc1)NC(NC(=S)Nc1ccc(Cl)cc1Cl)C(Cl)(Cl)Cl (stereo unspecified)	110*	95*	10	43	nt	27	92*	23
C[C@H](CO)N1C[C@H](C)[C@@H](CN(C)S(=O)(=O)c2ccccc2)OCCCC[C@H](C)Oc2ccc(NC(=O)c3ccccc3)cc2C1=O	nt	nt	nt	nt	5	nt	nt	nt
COC(=O)c1ccc(/C=C/c2ccc3cccc(OC)c3n2)cc1	3	31	18	-10	9	6	nt	nt
COCCn1c(SCC(=O)Nc2ccccc2C)nc2c(oc3ccccc32)c1=O	14	-5	8	11	7	8	nt	nt
CCNC(=O)C[C@@H]1CC[C@@H](NS(=O)(=O)c2ccc(F)cc2)[C@H](CO)O1	nt	nt	nt	nt	-7	nt	nt	nt
CCN(CC)CCN(C(=O)c1cc2c(ccc3ccccc32)oc1=O)c1nc2cc3c(cc2s1)OCCO3	91*	100*	28	48	-27	102*	33	nt
C[C@H](CO)N1C[C@H](C)[C@H](CN(C)C(=O)c2ccncc2)OCCCC[C@H](C)Oc2ccc(NS(=O)(=O)c3ccc(F)cc3)cc2C1=O	nt	nt	nt	nt	18	nt	nt	nt
COC(=O)Nc1nc2ccc(C(=O)c3cccs3)cc2[nH]1	55	53*	20	-31	64*	nt	57*	126*
O=C(CCS(=O)(=O)c1ccc(F)cc1)Nc1nnc(-c2cccs2)o1	-5	44	-16	-42	36	nt	nt	nt
O=C(Nc1cccc(S(=O)(=O)N2CCCCC2)c1)Nc1ccc(Cl)cc1Cl	65	88*	-6	15	37	29	40	nt
